Laboratory results as given in the supplement of paper PMC13380429.
Values without a mark were called inactive.

Test system: Vero E6 infected with SARS-CoV-2
Experiment: SARS-CoV-2 infection rate relative to infected DMSO; higher = more infection, active = 60 or less
Conditions: 24 h

| Structure (SMILES) | SARS-CoV-2 infection rate [%] |
| --- | --- |
| Cc1cc(C(N)=O)ccc1-n1c(CCC(=O)O)ccc1-c1ccc(-n2ccnc2)cc1 (10 µM) | 89 |
| Cn1cc(-c2ccc(F)c(C(F)(F)F)c2)nc1C1CCN(c2ncnc3[nH]ncc23)CC1 (10 µM) | 110 |
| CS(=O)(=O)N(Cc1ccco1)C[C@@H](O)Cn1c2ccccc2c2ccccc21 (10 µM) | 91 |
| OCCN1CCN(CC/C=C2/c3ccccc3Sc3ccc(Cl)cc32)CC1 [zuclopenthixol] (0.833333 µM) | 110 |
| Cn1nnnc1SCC1=C(C(=O)O)N2C(=O)[C@@H](NC(=O)[C@H](OC=O)c3ccccc3)[C@H]2SC1 [cefamandole-nafate] (10 µM) | 102 |
| COc1ccc(Br)cc1S(=O)(=O)NC(=O)/C=C/c1ccccc1Cc1ccc2ccccc2c1 (10 µM) | 79.5 |
| CN1CCN(C(=O)c2cc3cc(Cl)ccc3[nH]2)CC1 (10 µM) | 111 |
| CCNCCS(=O)(=O)NC[C@@]1(c2ccccc2)SC(NC(=O)C(C)(C)C)=NN1C(=O)C(C)(C)C [litronesib] (10 µM) | 100 |
| CCCN1CCO[C@@H]2c3cc(O)ccc3OC[C@H]21 (10 µM) | 87 |
| CCCCCS(=O)(=O)CCCCCCCCCCn1c(-c2ccc(O)cc2)c(C)c2cc(O)ccc21 (0.833333 µM) | 102 |
| O=C(NCCCCN1CCN(c2cccc(Cl)c2Cl)CC1)c1ccc2c(c1)Cc1ccccc1-2 (10 µM) | 105 |
| CC(C)[C@H](CO)Nc1nc(Nc2cccc(Cl)c2)c2ncn(C(C)C)c2n1 [purvalanol-A] (0.833333 µM) | 109 |
| COc1cc(/C=C(\C#N)C(N)=O)cc(CSc2nc3ccccc3s2)c1O [tyrphostin-AG-825] (10 µM) | 108 |
| CCS(=O)(=O)N1CC(CC#N)(n2cc(-c3ncnc4[nH]ccc34)cn2)C1 [baricitinib] (10 µM) | 112 |
| N#Cc1ccc2[nH]cc(CCCCN3CCN(c4ccc5oc(C(N)=O)cc5c4)CC3)c2c1 [vilazodone] (0.833333 µM) | 102 |
| c1ccc(CCNc2nc(-c3ccccc3)cs2)cc1 [fanetizole] (10 µM) | 99.5 |
| Cc1c(F)cc(C(=O)NC2CC2)cc1-c1c(F)cn2c(C(C)(C)C)nnc2c1F (10 µM) | 108 |

| Structure (SMILES) | SARS-CoV-2 infection rate [%] |
| --- | --- |
| CC(C)(N)c1nc(-c2ccc(OC(F)(F)F)cc2)c[nH]1 (10 µM) | 103 |
| COc1ccc(-c2nc(C(=O)N3CCN(C)CC3)sc2-c2ccc(OC)cc2)cc1 (10 µM) | 93.5 |
| COc1cc(OCc2cccc(-c3ccccc3)c2C)cc(OC)c1CN1CCCC[C@H]1C(=O)O [PD1-PDL-inhibitor-1] (10 µM) | 95 |
| CC(C)(OCc1nn(Cc2ccccc2)c2ccccc12)C(=O)O [bindarit] (10 µM) | 112 |
| CN[C@@H]1[C@H](O[C@H]2[C@H](O[C@H]3[C@H](O)[C@@H](O)[C@H](NC(=N)N)[C@@H](O)[C@@H]3NC(=N)N)O[C@@H](C)[C@]2(O)CO)O[C@@H](CO)[C@H](O)[C@H]1O [dihydrostreptomycin] (10 µM) | 114 |
| CCn1c(N)c(C(=O)NC)c(=O)c2ccc(C#C[C@@](C)(O)COC)nc21 (10 µM) | 92 |
| CCNC(=O)/C=C/c1cccc(Br)c1 [cinromide] (10 µM) | 96 |
| CC(C)C(=O)Nc1ccc([N+](=O)[O-])c(C(F)(F)F)c1 [flutamide] (10 µM) | 112 |
| COc1ccc(-c2ccc3ncc4c(c3c2)n(-c2ccc(N3CCNCC3)c(C(F)(F)F)c2)c(=O)n4C)cn1 (0.833333 µM) | 104 |
| O=C(NC1CCNCC1)[C@@H]1CC[C@@H]2CN1C(=O)N2OS(=O)(=O)O [relebactam] (10 µM) | 110 |
| O=C(Nc1ccc(C(O)(C(F)(F)F)C(F)(F)F)cc1)c1ccc(C(F)(F)F)cc1 (10 µM) | 85 |
| O=C(O)COCCN1CCN(C(c2ccccc2)c2ccc(Cl)cc2)CC1 (centres undefined) [cetirizine] (10 µM) | 98.2 |
| CC1=C(C)C(=O)C(C(CCCCCC(=O)O)c2ccccc2)=C(C)C1=O (centres undefined) [seratrodast] (10 µM) | 100 |
| NC(=O)c1ccc(N(C(N)=O)c2c(F)cccc2F)nc1-c1ccc(F)cc1F (10 µM) | 111 |
| N#C/C(=C\c1ccc(O)c(O)c1)C(=O)NCCCCc1ccccc1 (0.833333 µM) | 89.5 |
| CC(C)(C#N)c1cc(Cn2cncn2)cc(C(C)(C)C#N)c1 [anastrozole] (10 µM) | 109 |
| N#Cc1cc(CN2CCC(Nc3ncnc4sc(Cl)cc34)CC2)ccc1F (10 µM) | 116 |
